Bioassay records: PubChem BioAssay, National Center for Advancing Translational Sciences (NCATS)
This is a sample that favours compounds with a hit; in the whole collection about 2.8% have one here.
IP6K1 inh: Primary qHTS assay for small molecule inhibitors of Inositol hexaphosphate kinase 1 (IP6K1); Inositol hexakisphosphate kinase 1 (Homo sapiens), Q92551; IP6K1 kinase, ADP-Glo luminescence, 2 h; hits give low values; activity change, % (series mostly up to about 58 µM); hit rate 0.81% among 140,000; in the data active means activity change below about -25%
Target sequence (Q92551 whole entry, looked up): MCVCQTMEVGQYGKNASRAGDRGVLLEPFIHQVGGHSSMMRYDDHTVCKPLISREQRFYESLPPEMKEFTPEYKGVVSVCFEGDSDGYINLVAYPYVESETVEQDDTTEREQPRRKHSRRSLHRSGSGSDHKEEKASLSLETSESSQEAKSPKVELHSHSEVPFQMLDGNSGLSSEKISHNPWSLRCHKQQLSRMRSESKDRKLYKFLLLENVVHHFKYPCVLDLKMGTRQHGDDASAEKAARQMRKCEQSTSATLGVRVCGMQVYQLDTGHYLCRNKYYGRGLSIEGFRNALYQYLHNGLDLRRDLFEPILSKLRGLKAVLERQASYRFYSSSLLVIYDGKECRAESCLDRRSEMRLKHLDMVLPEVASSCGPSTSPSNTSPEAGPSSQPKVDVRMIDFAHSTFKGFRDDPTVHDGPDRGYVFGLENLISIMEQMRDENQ
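ADP-Glo luminescence measures ADP made by human IP6K1 during a 2 h RT reaction with ATP/IP6 (mix at 1.3 mM/130 uM); top library doses 57.5 and 19.1 uM final.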
SNCA expr inh: Primary qHTS assay for inhibitors of alpha-synuclein gene (SNCA) expression. hit rate 0.17% among 140,000. AID 1671194, 2021. HEK-293 SNCA-luciferase knock-in, luminescence, 24 h. Potency, µM (highest dose often 57.2 µM), usual class: inhibitors; further: nearly all actives have a fitted effect of over 45% in size
KDM5B inh: Primary screen for KDM5B Histone Demethylases FDH-coupled qHTS; Lysine-specific demethylase 5B (Homo sapiens), Q9UGL1; KDM5B demethylase, FDH-coupled NADH fluorescence (FDH is formaldehyde dehydrogenase); Potency, µM (titrated, usually from 57.7 µM), usual class: inhibitors; hit rate 2.6% among 220,000; further: nearly all actives have a fitted effect of over 70% in size
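qHTS format, multiple compound concentrations. Buffer 50 mM HEPES pH 7.5/0.01% Tween-20; 200 nM KDM5BΔAP final; 10 min compound preincubation; substrate-mix levels 12.5 µM peptide, 25 µM α-KG, 0.25 mM NAD⁺; 30 min RT; ΔRFU.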
HEK293 viab: GF-AFC viability counterscreen for inhibitors of alpha-synuclein gene (SNCA) expression. AID 1671193, 2021. Potency, µM (titrated, usually from 57.1 µM), usual class: cytotoxic. hit rate 0.12% among 150,000. HEK-293-SNCA-luc viability, GF-AFC fluorescence, 24 h; further: nearly all actives have a fitted effect of over 30% in size
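HEK-293-SNCA-luc cells (1500/well) plated 24 h, then exposed 24 h to a dilution series; GF-AFC added 30 min at 37C, fluorescence 405/540 nm; normalised to medium-only and DMSO wells, Hill fit.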
IP6K1 conf: Confirmatory qHTS assay for small molecule inhibitors of Inositol hexaphosphate kinase 1 (IP6K1). shares compounds with IP6K1 inh. recombinant IP6K1 kinase, ADP-Glo luminescence, 2 h. Potency, µM (series often up to 49 µM), usual class: inhibitors. hit rate 13% among 1,200. AID 1645852, 2021; further: nearly all actives have a fitted effect of over 65% in size
Each line names hits and unclear results; the compound was inactive in the other large screens (follow-up assays come after a bar, where shown). Unless noted, the call rests on the fitted dose curve; in most records, active means well fitted curve in the direction sought with a large enough effect; inconclusive means small, poorly fitted or top-dose-only effect, or another doubt; inactive means no such curve, though single readings can be large; an effect the other way counts as inactive or inconclusive.

Cc1ccc(NC(=O)Nc2ccc(C)n(CC(=O)Nc3ccc(C)cc3C)c2=O)cc1	none
COc1cc(C2c3c(oc4ccccc4c3=O)C(=O)N2c2nnc(C(C)C)s2)cc(OC)c1OC (stereo unspecified)	IP6K1 inh -26 | IP6K1 conf inactive
O=C(Nc1cccc(-c2ccc(N3CCOCC3)nn2)c1)Nc1ccccc1F	IP6K1 inh -32.1, KDM5B inh inconclusive | IP6K1 conf inconclusive
NC(=O)c1c(NC(=O)Cc2coc3cc4c(cc23)CCC4)sc2c1CCCC2	none (no result: IP6K1 inh, SNCA expr inh, HEK293 viab)
CC(Sc1ncnc2nc[nH]c12)C(=O)NCc1ccc(Cl)cc1Cl (stereo unspecified)	none (no result: IP6K1 inh, SNCA expr inh, HEK293 viab)
O=C(NCc1ccc(Cl)cc1)c1noc(-c2ccc3c(c2)OCO3)n1	KDM5B inh inconclusive
Cc1ccnc2nc(NC(=O)c3ccccc3Cl)nn12	IP6K1 inh -25.0, KDM5B inh inconclusive | IP6K1 conf inactive
CCOC(=O)CCNC(=O)N1C[C@@H](Oc2cccnc2)C[C@H]1C(=O)N1CCOCC1	none
CC1=C(C(=O)OC2CCCCC2)C(c2ccc([N+](=O)[O-])cc2)C2=C(CC(C)(C)CC2=O)N1 (stereo unspecified)	IP6K1 inh -36 (no result: SNCA expr inh, KDM5B inh) | IP6K1 conf inactive
COc1ccc(C(C#N)(CCC#N)C(C)C)cc1OC (stereo unspecified)	none (no result: IP6K1 inh, SNCA expr inh, HEK293 viab)
CC(C)CCN1CC2(CCCN(S(=O)(=O)N3CCOCC3)C2)CCC1=O (stereo unspecified)	IP6K1 inh -33.4 | IP6K1 conf inactive
Cc1cc(C)nc(NNC(=O)CNC(=O)c2ccccc2)n1	none (no result: IP6K1 inh, SNCA expr inh, HEK293 viab)
COc1ccccc1NC(=O)C1=C(C)Nc2nc3ccccc3n2C1c1cccc(Br)c1 (stereo unspecified)	IP6K1 inh -26.0, KDM5B inh inconclusive | IP6K1 conf inactive
CCCNC(=O)Nc1cccc(C(=O)NC(C)C)c1	none (no result: IP6K1 inh, SNCA expr inh, HEK293 viab)
CCOc1ccc(CNC(=O)C2CCN(S(=O)(=O)c3cn(C)cn3)CC2)cc1	IP6K1 inh -26.3 | IP6K1 conf inactive
Cc1cccc(NC(=O)c2cc(-c3ccc[nH]3)n[nH]2)c1	KDM5B inh inconclusive | IP6K1 conf inconclusive
CCN(c1ccc(NC(=O)Cn2cnc3c2c(=O)n(C)c(=O)n3C)cc1)C(C)C	none (no result: IP6K1 inh, SNCA expr inh, HEK293 viab)
O=S(=O)(c1ccc(-c2cc(C(F)(F)F)on2)s1)N1CCN(c2cccc(Cl)c2)CC1	IP6K1 inh -33 | IP6K1 conf inactive
CCOc1ccc(-c2cc(C(=O)Nc3ccc(NC(C)=O)cc3)no2)cc1	IP6K1 inh -27, KDM5B inh inconclusive | IP6K1 conf inactive
CCN1CC2(CCN(C(=O)Cc3c(C)[nH]c4c(F)cccc34)CC2)OC1=O	none
Cc1cnc(CC2CC(=O)N(c3ccccc3)C2)nc1N(C)C (stereo unspecified)	none
c1cc(Nc2cc(C3CC3)[nH]n2)nc(Nc2ccc3nc[nH]c3c2)n1	IP6K1 inh -26.6 (no result: SNCA expr inh, KDM5B inh) | IP6K1 conf inconclusive
N[C@@H](Cc1cc(I)c(O)c(I)c1)C(=O)O	IP6K1 inh -62 (no result: KDM5B inh) | IP6K1 conf inactive
N#Cc1ccc(/C=N/Nc2ccc(S(=O)(=O)Nc3cccc(Cl)c3)cc2[N+](=O)[O-])cc1	none (no result: IP6K1 inh, SNCA expr inh, HEK293 viab)
O=C(NCCc1ccccn1)c1ccnc(-c2nnc3ccc(Nc4ccccc4)nn23)c1	IP6K1 inh -37, KDM5B inh inconclusive | IP6K1 conf inconclusive
CCOC(=O)c1cc2c(=O)n3ccccc3nc2n(Cc2ccco2)c1=NC(=O)c1cccc(C)c1	IP6K1 inh -36, KDM5B inh inconclusive, HEK293 viab inconclusive | IP6K1 conf inconclusive
Cc1cc(C)c2c(=O)cc(C(=O)N3CCC(Cc4ccccc4)CC3)oc2c1	none (no result: IP6K1 inh, SNCA expr inh, HEK293 viab)
COc1ccc(CNC(=O)CSc2ncc3c(n2)-c2cc(Cl)ccc2N(Cc2ccccc2)S3(=O)=O)cc1	IP6K1 inh -26.7 | IP6K1 conf inactive
Cc1noc(C)c1-c1cc2c(cc(C)n2C)c(-c2cccc(O)c2)n1	KDM5B inh inconclusive
FC(F)(F)c1ccc(O[C@H]2COCCN(c3nc4ccccc4o3)C2)nc1	KDM5B inh inconclusive
